# Reference: paper PMC4336329 (PLoS ONE, 2015)
# About 14,000 (4.5%) of roughly 310,000 compounds showed an effect of 50% or more. Effects have a minus sign here. For the sample, strong results were picked, then their nearest neighbours and some compounds at random.
# Target: human ether-à-go-go-related gene (hERG) potassium channel (human, UniProt Q12809)
# Assay: primary screen, population patch clamp on CHO cells stably expressing hERG; higher = less effect of the substance
# 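Note: peak tail current of the secondary pulse compared with the same well before compound.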
# Chain of human ether-à-go-go-related gene (hERG) potassium channel (Q12809 whole entry, looked up): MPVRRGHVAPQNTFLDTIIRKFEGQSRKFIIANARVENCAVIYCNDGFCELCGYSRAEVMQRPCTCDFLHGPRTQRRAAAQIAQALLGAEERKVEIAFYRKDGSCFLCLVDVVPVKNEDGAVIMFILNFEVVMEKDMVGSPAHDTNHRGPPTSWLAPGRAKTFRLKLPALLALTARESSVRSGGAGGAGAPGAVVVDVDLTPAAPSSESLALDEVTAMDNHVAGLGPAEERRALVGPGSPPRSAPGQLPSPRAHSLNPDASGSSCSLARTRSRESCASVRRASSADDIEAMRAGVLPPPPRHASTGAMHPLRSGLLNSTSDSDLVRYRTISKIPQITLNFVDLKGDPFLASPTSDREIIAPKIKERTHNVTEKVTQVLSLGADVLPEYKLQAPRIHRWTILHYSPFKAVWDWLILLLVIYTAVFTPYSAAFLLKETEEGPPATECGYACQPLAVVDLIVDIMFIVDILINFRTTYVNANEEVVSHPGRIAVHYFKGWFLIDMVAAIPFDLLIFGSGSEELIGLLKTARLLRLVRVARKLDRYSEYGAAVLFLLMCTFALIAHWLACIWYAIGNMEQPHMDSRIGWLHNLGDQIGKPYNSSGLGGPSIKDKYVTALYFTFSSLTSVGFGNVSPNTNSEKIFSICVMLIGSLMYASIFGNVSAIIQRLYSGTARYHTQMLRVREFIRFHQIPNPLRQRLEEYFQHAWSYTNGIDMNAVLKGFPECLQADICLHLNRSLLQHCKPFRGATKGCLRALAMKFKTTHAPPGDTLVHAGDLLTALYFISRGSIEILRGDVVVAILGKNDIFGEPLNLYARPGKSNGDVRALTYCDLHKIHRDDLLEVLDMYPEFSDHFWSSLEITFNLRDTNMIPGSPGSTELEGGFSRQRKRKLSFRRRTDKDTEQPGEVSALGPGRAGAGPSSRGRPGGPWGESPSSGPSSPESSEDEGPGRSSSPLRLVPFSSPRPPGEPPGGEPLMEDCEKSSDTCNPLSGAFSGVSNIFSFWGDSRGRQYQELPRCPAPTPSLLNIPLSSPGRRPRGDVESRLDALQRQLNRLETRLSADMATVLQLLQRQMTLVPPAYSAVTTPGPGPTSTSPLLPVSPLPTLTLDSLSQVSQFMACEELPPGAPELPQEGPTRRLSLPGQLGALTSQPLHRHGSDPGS
row,Compound,"hERG current change (%, negative = inhibition) at 10uM"
1,Cc1ccc(S(=O)(=O)NNC(=O)C(O)(c2ccccc2)c2ccccc2)cc1,1.02%
2,O=C(COn1nnc2ccc(S(=O)(=O)N3CCOCC3)cc21)NCCc1ccccc1,-8.87%
3,CC(=O)N/C(=C/c1ccc(OC(F)F)cc1)C(=O)O,3.4%
4,Cc1ccc2nc(C(C)O)[nH]c2c1 (stereo not shown),17.3%
5,COc1cccc(N2CCN(c3ccc4nnc(CCC(=O)N5CCN(C)CC5)n4n3)CC2)c1,-1.62%
6,Cc1ccc(C)c(N2CCN(C(=O)CCS(=O)(=O)c3ccc4c(c3)oc(=O)n4C)CC2)c1,-48.6%
7,O=C(NN1C(=O)c2ccccc2NC1c1cccnc1)c1ccc([N+](=O)[O-])cc1 (stereo not shown),-37.5%
8,Cc1ccc(C(=O)c2c3ccccc3[n+]([O-])n2CCC(=O)O)cc1,14.4%
9,CC(=O)Nc1ccc(Sc2ncccc2C(=O)Nc2cc(Cl)cc(Cl)c2)cn1,26.7%
10,Cc1cccc(N2CC(O)(c3cccs3)[N+]3=C2CCCC3)c1C.[Br-] (stereo not shown),-43.5%
11,Cl.Clc1ccc(SCCOCCN2CCc3ccccc3C2)cc1,-53.7%
12,COC(=O)c1cc(NC(=O)c2cccnc2)cc(C(=O)OC)c1,11%
13,Cc1ccc(N(CC(=O)NCCSCc2ccco2)S(=O)(=O)c2ccc(C)cc2)cc1,-69.7%
14,CCN(CC)c1ccc(SS(=O)(=O)O)cc1,9.02%
15,CCOc1ccc(N2C(=O)CC(N3CCN(C4CCc5ccccc5C4)CC3)C2=O)cc1 (stereo not shown),-71.5%
16,CN(C)CCCN(C(=O)C1=COCCO1)c1nc2ccc(Br)cc2s1.Cl,-67.2%
17,CCc1nnc(NC(=O)CSc2ccc(-c3ccc(C)cc3)nn2)s1,9.49%
18,Cl.O=C(CN1CCN(C(=O)c2cccc(F)c2)CC1)NC1CCCCC1,2.39%
19,O=C(O)C(=O)O.O=C(c1ccccc1F)N1CCN(C2CCC(c3ccccc3)CC2)CC1 (stereo not shown),-60.5%
20,CC1CCN(C(=O)CCc2nnc(-c3ccccc3)o2)CC1,-5.83%

row,Compound,"hERG current change (%, negative = inhibition) at 10uM"
1,[O-][n+]1onc2c1CCC1N(O)C(c3ccccc3)CC21O (stereo not shown),14.7%
2,CN(C1CCCCC1)S(=O)(=O)c1ccc2c(c1)c(=O)c(C(=O)NCCN1CCCC1)cn2C,-27.7%
3,CCCCN(CCCC)CCCNC(=O)C12CN(Cc3ccccc3)CC1C(c1cccc([N+](=O)[O-])c1)=NO2 (stereo not shown),-80.6%
4,COc1ccc(N2CCN(C(=O)c3cc(C)oc3C)CC2)cc1,12.7%
5,Cc1ccc(C2c3[nH]c4ccccc4c3C[C@H]3C(=O)N(c4ccccc4C(=O)N4CCC[C@@H]4C(=O)O)C(=O)N23)cc1 (stereo partly shown),-0.654%
6,CC(C)NC(=O)CSc1nnc(COc2ccccc2Cl)o1,9.76%
7,CN(CCC#N)C(=O)COC(=O)[C@H](Cc1ccccc1)N1C(=O)c2ccccc2C1=O,-2.25%
8,CCS(=O)(=O)N1CCN=C1SCc1cccc(F)c1,14.7%
9,CC(=O)CCc1c[nH]c2c(C(=O)O)cccc12,5.11%
10,Cc1nc2ccccc2c(=O)n1-c1ccc(F)cc1F,3.52%
11,c1ccc(C2CCCN(Cc3nc(CC4CC4)no3)CC2)cc1 (stereo not shown),2.97%
12,COc1ccc2[nH]c(=O)c(CN(CCc3ccccc3)Cc3nnnn3CC3CCCO3)cc2c1 (stereo not shown),-53.4%
13,CC1CN(C(=O)CN2C(=O)NC3(CCCC3)C2=O)C(=Nc2cccc(S(=O)(=O)N(C)C)c2)S1 (stereo not shown),-32%
14,O=S(=O)(NCC(c1ccco1)N1CCN(c2ccccc2)CC1)c1ccc(F)cc1 (stereo not shown),0.0547%
15,O=C(CCSCCc1ccccn1)Nc1nccs1,30.1%
16,CCOC(=O)C1CCN(C2=NC(=O)/C(=C/c3ccccc3OC)S2)CC1,-22.9%
17,Clc1ccc(-c2csc(N/N=C/c3cccnc3)n2)c(Cl)c1,-11.9%
18,CCn1c(N2CCN(Cc3ccc([N+](=O)[O-])cc3)CC2)nc2ccccc21.Cl,-74.7%
19,CN(CC(=O)NCc1ccncc1)S(=O)(=O)c1ccc(F)cc1,-0.77%
20,O=C(CSc1ccccn1)Nc1cccc(NC(=O)CSc2ccccn2)n1,-11.9%

row,Compound,"hERG current change (%, negative = inhibition) at 10uM"
1,Cc1cc(-n2c(SCc3ccccc3F)nc3n[nH]c(C)c3c2=N)ccc1Cl,15.8%
2,CC1C/C(=C/c2cccn2C)C(=O)/C(=C/c2cccn2C)C1 (stereo not shown),9.5%
3,CC(C)N1CCN(Cc2ccc3c(c2)OCCO3)CC1CCO (stereo not shown),3.63%
4,COc1ccc(CNC(=O)c2ccccc2SCC(=O)NCc2ccco2)cc1,-31.3%
5,CCOc1ccc2nc(C)cc(Nc3cccc([N+](=O)[O-])c3)c2c1.Cl,-30.4%
6,NNC(=O)CN1C(c2ccc(Br)cc2)=Nc2ccc(Br)cc2C1c1ccccc1 (stereo not shown),-30.8%
7,O=C(c1ccccc1)N1CC(COc2ccccc2)OC(c2cccnc2)O1 (stereo not shown),-5.14%
8,Cc1cc(=O)oc2cc(OC(C)C(=O)NC3CCN(Cc4ccccc4)CC3)ccc12 (stereo not shown),-79.2%
9,Cc1c[nH]c2cccc(OCC(CNC(C)(C)C)OC(=O)c3ccccc3)c12.Cl (stereo not shown),1.02%
10,O=C(Nc1cccc2ccccc12)/C(=C/c1ccc([N+](=O)[O-])cc1)NC(=O)c1ccccc1,-55.6%
11,COc1ccc2cc(-c3[nH]ncc3CN3C[C@@H]4CCC[C@H]3C4)ccc2c1,-58.7%
12,Cn1c(=O)oc2cc(S(=O)(=O)N3CCC(C(=O)NCc4ccccc4)CC3)ccc21,-6.54%
13,Cc1nn(CCC(=O)NNC(=S)NCC(C)C)c(C)c1Br,14%
14,CCc1cc(Cl)c(OC)c(C(=O)NC[C@@H]2CCCN2CC)c1O.Cl,-59.2%
15,CCOc1ccc(/C(O)=C2/C(=O)C(=O)N(CCN(C)C)C2c2ccccc2)cc1Cl (stereo not shown),-5.2%
16,CCC(c1nnnn1Cc1ccc(OC)cc1)N1CCN(C(=O)c2ccco2)CC1.Cl (stereo not shown),-55.5%
17,Cc1cc(-c2nn(-c3ccccc3F)cc2CN2CCC(C(N)=O)CC2)c(C)s1,-28.5%
18,c1ccc(NC2=Nc3cccc4cccc2c34)cc1,1.71%
